Data as given in PMC5540273 (PLoS ONE, 2017).
“And” between values parts separate entries of the source, which are not always exact repeats. Equal values may be shown once. Read-outs that look alike come from different tables or passages of the source.

What was measured:
CSNK2A1 = settings: concentration: 1 μM, replicates: in singlicate, n = 1
CSNK2A2 = settings: concentration: 1 μM, replicates: in singlicate, n = 1
CTK = system: T1, CTK; settings: concentration: 1 μM, replicates: in singlicate, n = 1
T1 construct: gene MATK

DAPK1 = settings: concentration: 1 μM, replicates: in singlicate, n = 1
DAPK2 = settings: concentration: 1 μM, replicates: in singlicate, n = 1
DAPK3 = settings: concentration: 1 μM, replicates: in singlicate; n = 1
DCAMKL1 = system: T2, DCAMKL1; settings: concentration: 1 μM, replicates: in singlicate, n = 1
T2 construct: gene DCLK1

DCAMKL2 = system: T3, DCAMKL2; settings: concentration: 1 μM, replicates: in singlicate; n = 1
T3 construct: gene DCLK2

DCAMKL3 = system: T4, DCAMKL3; settings: concentration: 1 μM, replicates: in singlicate, n = 1
T4 construct: gene DCLK3

DDR1 = settings: concentration: 1 μM, replicates: in singlicate, n = 1
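Further: KINOMEscan kinase panel screen.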

Compound | %Inh (CSNK2A1) [%] | %Inh (CSNK2A2) [%] | %Inh (CTK) [%] | %Inh (DAPK1) [%] | %Inh (DAPK2) [%] | %Inh (DAPK3) [%] | %Inh (DCAMKL1) [%] | %Inh (DCAMKL2) [%] | %Inh (DCAMKL3) [%] | %Inh (DDR1) [%] | %Inh (CSNK2A1; 1 µM) | %Inh (CSNK2A2; 1 µM) | %Inh (CTK; 1 µM) | %Inh (DAPK1; 1 µM) | %Inh (DAPK2; 1 µM) | %Inh (DCAMKL1; 1 µM) | %Inh (DCAMKL3; 1 µM) | %Inh (DDR1; 1 µM)
C[C@@H]1CCN(C(=O)CO)C[C@@H]1N(C)c1ncnc2[nH]ccc12 | 0 | 0 | 14 | 2 | 7 | 10 | 6 | 0 | 90 | 0 | – | – | – | – | – | – | – | –
Nc1nc(-c2ccccn2)c(-c2ccnc3ccccc23)s1 [GW548057] | 0 | 17 | 0 | 11 | 13 | 31 | 23 | 11 | 6 | 0 | – | – | – | – | – | – | – | –
COc1ccc(Nc2nccc(N3CCC(NC(=O)Nc4ccc5c(c4)OCO5)C3)n2)cc1 (stereo not drawn) [GSK1379745] | 5 | 0 | 0 | 26 | 14 | 17 | 0 | 14 | 0 | 15 | – | – | – | – | – | – | – | –
O=C(Nc1n[nH]c2nc(-c3ccco3)c(Br)cc12)c1ccc(CN2CCCC2)cc1.O=C(O)[C@H](O)[C@@H](O)C(=O)O [SB-742352] | 0 | 29 | 15 | 0 | 0 | 0 | 0 | 0 | 28 | 19 | – | – | – | – | – | – | – | –
Oc1ccc2ncnc(Nc3ccc(OCc4ccccc4)cc3)c2c1 [GI262866] | 26 | 10 | 3 | 0 | 0 | 0 | 0 | 0 | 0 | 7 | – | – | – | – | – | – | – | –
CNc1nccc(-c2c(-c3ccc(F)cc3)ncn2CCCN2CCOCC2)n1 [SB-222516] | 6 | 5 | 0 | 0 | 0 | 15 | 8 | 0 | 19 | 0 | – | – | – | – | – | – | – | –
CCn1c(-c2ccncc2)nc2cnccc21 [SB-735216] | 18 | 0 | 11 | 1 | 0 | 0 | 8 | 0 | 0 | 0 | – | – | – | – | – | – | – | –
Cc1ccc(C)c(NC(=O)NCCNc2ccnc(Nc3ccc(F)cc3)n2)c1 [GSK1379878] | 5 | 0 | 0 | 0 | 0 | 11 | 19 | 0 | 0 | 1 | – | – | – | – | – | – | – | –
Clc1ccc(-c2cc(-c3c[nH]nc3-c3ccccn3)ccn2)cc1 [GW681251] | 0 | 21 | 0 | 0 | 0 | 30 | 0 | 0 | 0 | 73 | – | – | – | – | – | – | – | –
NC(=O)c1sc(-n2cnc3ccccc32)cc1OCc1ccccc1F [GSK1024306] | 10 | 6 | 12 | 3 | 0 | 0 | 0 | 1 | 0 | 19 | – | – | – | – | – | – | – | –
CS(=O)(=O)CCNCc1nc(-c2ccc3ncnc(Nc4ccc(OCc5cccc(F)c5)c(Cl)c4)c3c2)cs1.Cl [GW583340] | 2 | 17 | 0 | 25 | 0 | 6 | 16 | 0 | 0 | 4 | – | – | – | – | – | – | – | –
OCCOCCn1ccc2ncnc(Nc3ccc(Oc4cccc(Cl)c4)c(Cl)c3)c21 | 0 | 0 | 0 | 0 | 0 | 0 | 36 | 0 | 0 | 0 | – | – | – | – | – | – | – | –
CN1CCC(n2cnc(-c3ccc(F)cc3)c2-c2ccnc(NC3CCNCC3)n2)CC1 [SB-229482] | 12 | 21 | 9 | 14 | 15 | 0 | 0 | 16 | 16 | 0 | – | – | – | – | – | – | – | –
Nc1nc(-c2ccc3c(N)n[nH]c3c2)cc(N2CCC[C@@H](C(=O)Nc3ccccc3)C2)n1.O=C(O)C(F)(F)F.O=C(O)C(F)(F)F [GSK2288359] | 1 | 18 | 0 | 7 | 0 | 0 | 12 | 0 | 0 | 0 | – | – | – | – | – | – | – | –
COc1ccc(-c2oc3ncnc(N)c3c2-c2ccc(OC)cc2)cc1 [SB-589132] | 30 | 40 | 0 | 0 | 0 | 37 | 14 | 7 | 36 | 94.6 | – | – | – | – | – | – | – | –
CC(C)N1CCC(n2cnc(-c3ccc(F)cc3)c2-c2ccnc(N)n2)CC1 [SB-223132] | 0 | 0 | 0 | 26 | 0 | 17 | 22 | 4 | 20 | 46 | – | – | – | – | – | – | – | –
COc1ccc(-c2nc3n(c2-c2ccncc2)CCC3)cc1 [SKF-104493] | – | – | – | – | – | 0 | – | 0 | – | – | 0% and 2% | 13% and 15% | 25% and 0% | 82% and 21% | 0% and 6% | 21% and 0% | 0% and 18% | 33% and 67%
CC(C)(C)OC(=O)NC1CCCN(c2cc(-c3ccc4c(N)n[nH]c4c3)nc(N)n2)C1 (stereo not drawn) [GSK2286096] | 0 | 5 | 0 | 18 | 0 | 12 | 10 | 0 | 0 | 0 | – | – | – | – | – | – | – | –
COc1cc2ncnc(Nc3ccc(OCc4ccccc4Br)c(Cl)c3)c2cc1OC.Cl [GI261590] | 0 | 0 | 0 | 0 | 0 | 17 | 14 | 0 | 21 | 0 | – | – | – | – | – | – | – | –
Cl.O=S(=O)(c1cccc(F)c1)c1ccc(Nc2ncnc3cc(Br)sc23)cc1Cl [GSK306886] | 0 | 37 | 0 | 8 | 0 | 47 | 6 | 0 | 9 | 2 | – | – | – | – | – | – | – | –
O=C(Nc1ccccc1F)NC1CCN(c2ccnc(Nc3ccc(F)cc3)n2)C1 (stereo not drawn) [GSK1379722] | 0 | 0 | 0 | 0 | 0 | 5 | 0 | 0 | 5 | 3 | – | – | – | – | – | – | – | –
